PubChem BioAssay AID686978 (National Center for Advancing Translational Sciences (NCATS), 2013)
Where “and” joins values, the source holds several entries; their conditions need not be identical. Equal values may be shown once. Out of some 420,000 compounds screened, about 64,000 (15%) were called active. Roughly 27% stayed inconclusive and do not appear here. Calls follow the shape of the dose curve; as a rule, active = well fitted inhibition curve with a large enough effect; inconclusive = small, poorly fitted or top-dose-only effect; inactive = flat fitted curve, though single readings scatter. Not all results are given here. A call without a number means that no potency is given here.

test: qHTS for Inhibitors of human tyrosyl-DNA phosphodiesterase 1 (TDP1): qHTS in cells in absence of CPT; details: DT40 Tdp1-/- hTDP1 cells, no CPT, ATP luminescence, 48 h; activity change, negative = growth inhibition: at 46.2 µM (top of the series); also: nearly all actives have a fitted effect of over 55% in size
In short: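 Growth kinetics read by CellTiter-Glo luminescence after ≥48 hr at 37 °C. Cells: DT40 Tdp1-/- stably carrying human TDP1, 400 per well, compound exposure in the absence of CPT (DMSO vehicle).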
Potency is read from the fitted curve at half-maximal effect.

Compound | Potency
Fc1ccc(/C=N/Nc2nc(-c3cccnc3)nc3ccccc23)cc1 | 16.4 µM (active)
COc1cccc(CNC(=O)C2CCCN(S(=O)(=O)N3CC(C)CC(C)C3)C2)c1 (stereo not drawn) | inactive
CC1OC(OCC2OC(Oc3c(-c4ccc(O)c(O)c4)oc4cc(O)cc(O)c4c3=O)C(O)C(O)C2O)[C@@H](O)C(O)C1O (stereo partly drawn) | inactive
Oc1ccc(-c2cccc(-c3ccc(O)cc3)c2)cc1 | inactive
O=C(c1ccco1)N1CCN(C(=S)Nc2cc(F)cc(F)c2)CC1 | inactive
CC(C)CC(=O)NCC(c1ccc2c(c1)OCO2)N1CCN(c2ccc(F)cc2)CC1 (stereo not drawn) | 25.9 µM (active)
COc1cccc(N(CC(=O)NC2CCCC2)C(=O)CCCC(=O)Nc2ccccn2)c1 | inactive
COCCN1C(=O)N[C@@H](c2ccccc2)C(C(=O)OC)=C1C | inactive
O=C(CNCCO)NC12CC3CC(CC(C3)C1)C2 | inactive
O=C1CC2(CCCC2)Oc2ccc(Cl)cc21 | inactive
COC(=O)C(C)Oc1ccc2c(c1)O/C(=C\c1cccc(Br)c1)C2=O (stereo not drawn) | inactive
Cn1c(-c2ccccc2)c[n+]2c1CCCCC2 | inactive
CCCNC(=O)c1ccccc1NC(=O)CSCc1ccc(OC)cc1 | inactive
ClC/C=C/C[n+]1ccccc1Cl | inactive
N#Cc1ccc(C(c2ccc(C#N)cc2)n2cncn2)cc1 | inactive
CCC(=O)OCCNc1nc(-c2ccccc2)nc2ccccc12 | inactive
CC(C)NC(=S)N1CCN(S(C)(=O)=O)CC1 | inactive
CCOc1ccc(CN2CCN(Cc3c[nH]c4ccccc34)CC2)cc1 | 5.8 µM (active)
O=C(c1ccc(OC2CCN(Cc3ccccn3)CC2)cc1)N1CCCCCC1 | inactive
O=C(CN1CCOCC1)Nc1c2c(nc3c1CCC3)CCC2 | inactive
CC(=O)Nc1ccc(Oc2ccc3c(c2)C(=O)NC3=O)cc1 | inactive
CCOc1ccc(C(=O)Nc2nccs2)cc1[N+](=O)[O-] | inactive
O=[N+]([O-])c1cc(S(=O)(=O)Nc2cccc(Cl)c2)ccc1N=Nc1c(O)[nH]c2ccccc12 | 25.9 µM (active)
CCCN(CC(=O)Nc1ccc(C(N)=O)cc1)CC(=O)Nc1ccccc1C | inactive
COC(=O)Nc1ccc(S(=O)(=O)Nc2cc(OC)nc(OC)n2)cc1 | inactive
O=C(Cc1ccc(S(=O)(=O)N2CCOCC2)s1)NCCOc1ccccc1F | inactive

Compound | Potency
CSc1ncc(C(=O)NCc2ccccc2Cl)c(C(F)(F)F)n1 | inactive
CCn1nnc(NC(=O)c2cc(Cl)c(OC)c(Cl)c2)n1 | inactive
CCOC(=O)c1ccc(NC(=O)c2c(NCc3cccc(OC)c3)sc3c2CCC3)cc1 | 11.6 µM (active)
COc1ccccc1-c1cc2nc(NCc3cccc(Cl)c3)ccn2n1 | 18.4 µM (active)
CCOc1ccc(/C(O)=C2\C(=O)C(=O)N(c3ccc(OC)cc3)C2c2ccccc2[N+](=O)[O-])cc1 (stereo not drawn) | inactive
O=C(Nc1ccc(S(=O)(=O)NCC2CCCO2)cc1)c1ccc(F)cc1 (stereo not drawn) | 16.4 µM (active)
O=C(Nc1ccccc1)c1ccccc1OCc1ccccc1 | inactive
CN1CCNC(=O)C1CC(=O)N1CC=C(c2ccc(F)cc2)CC1 (stereo not drawn) | inactive
CC(O)c1ccc(OCCN(C)c2ccccn2)cc1 (stereo not drawn) | inactive
COc1ccc(CCNc2nc3ccc(C)cc3n3cnnc23)cc1OC | 16.4 µM (active) and 23.1 µM (active)
O=C1CSC(=O)N1CCOCCN1C(=O)CSC1=O | inactive
CCOC(=O)C(NC(=O)CC(C)C)(Nc1sc2c(c1C(N)=O)CCCC2)C(F)(F)F (stereo not drawn) | inactive
C=CCOC(=O)C1=C(C)NC(C)=C(C(=O)OCC=C)C1c1cccs1 | 18.4 µM (active)
Cc1noc(C)c1COC(=O)COc1ccc(-c2ccccc2)cc1 | inactive
CN(CCO)Cc1csc2ccc(Br)cc12 | inactive
O=C(CCNC(=O)c1ccc([N+](=O)[O-])cc1)Nc1ccccc1N1CCOCC1 | inactive
Brc1ccc(C2CC(c3ccccc3)=Nc3ccccc3N2)cc1 (stereo not drawn) | 23.1 µM (active)
O=C(NNC(=O)c1cccnc1)Nc1ccccc1 | inactive
CCCN(CCC)c1c([N+](=O)[O-])c(=O)oc2ccccc12 | inactive
O=C(NCCCn1ccnc1)c1ccccc1F | inactive
CCCCNC(=O)C(C)N(CCN(C)C)C(=O)CCCCCN1C(=O)NC(c2ccc(Cl)cc2)C(C(=O)OCc2ccccc2)=C1C (stereo not drawn) | 16.4 µM (active)
Cc1cc(NC(=O)OC(C)C)ccc1-c1ccc(NC(=O)OC(C)C)cc1C | inactive
CCOC(=O)C1=C(c2ccccc2)NC(=O)NC1c1cc(OCC)c(O)c([N+](=O)[O-])c1 (stereo not drawn) | inactive
O=C(Nc1ccccc1Cl)O/N=C(/c1ccccc1)c1ccccn1 | inactive
CC(C)C1C2=C(CC(C)(C)CC2=O)ON1c1ccccc1 (stereo not drawn) | 11.2 µM (active)
CCOc1ccc(NC(=O)N(CCC(C)C)C(C)c2ccco2)cc1 (stereo not drawn) | 20.6 µM (active)

Compound | Potency
Cc1ccc(NC(=O)c2nc[nH]c2C(=O)N2CCCCC2)c(C(=O)c2ccccc2)c1 | inactive
Cc1ccc(-c2nc3ccc(Cl)cn3c2Cc2ccccc2)cc1 | 20.6 µM (active)
Cn1c(CCC(=O)Nc2ccccc2F)nnc1SCC(=O)Nc1ccccc1Cl | inactive
O=C(C[C@@H]1C/C=C\CCC(=O)OC[C@@H]2CCCN2C1=O)NCCO | inactive
Cc1ccc(-n2c(SCC(=O)Nc3ccc4c(c3)OCO4)nnc2-c2ccccn2)cc1 | inactive
COc1ccc(-c2sc3ccc(OC)cc3c2C#Cc2ccccn2)cc1 | 18.4 µM (active)
Cc1ccc(NC(=S)NCCN2CCOCC2)cc1 | inactive
O=C(CCN1C(=O)c2ccncc2C1=O)Nc1cc(F)ccc1F | inactive
Cc1cc(Cl)nc(NC(=O)Nc2cccc(Cl)c2)n1 | inactive
O=C(N/N=C/c1ccc2c(c1)OCO2)c1ccc(Cn2cc([N+](=O)[O-])cn2)o1 | inactive
O=C(Cn1nc(C(=O)O)c2ccccc2c1=O)Nc1ccc(F)cc1 | inactive
CCc1nnc(NC(=O)CCC(=O)O)s1 | inactive
COc1ccc(NC(C)=O)cc1NC(=O)CN1CCN(c2ccccn2)CC1 | inactive
O=C1OC(C(=O)Nc2cccc(Br)c2)Cc2ccccc21 (stereo not drawn) | inactive
CC(C)c1ccc(S(=O)(=O)NC2CCCC2)cc1 | inactive
O=C1CC(c2ccccc2)C(=O)N1c1cccc(O)c1 (stereo not drawn) | inactive
O=C1CCC(C(=O)N2CCCCO2)CN1Cc1cccc(C(F)(F)F)c1 (stereo not drawn) | inactive
COc1ccccc1NC(=O)c1ccc(N2CC3CC(C2)c2cccc(=O)n2C3)c(NC(=O)c2cccnc2)c1 (stereo not drawn) | inactive
CCCCC12CN3CC(C)(CN(C1)C3c1ccc(O)c(OC)c1)C2=O (stereo not drawn) | inactive
COc1ccc(Cl)cc1NC(=O)COC(=O)C(CC(C)C)N1C(=O)C2CC=CCC2C1=O (stereo not drawn) | 18.4 µM (active)
C=CCOc1nc2c(c(=O)n(C)c(=O)n2C)n1Cc1ccc(Cl)cc1Cl | 14.6 µM (active)
NS(=O)(=O)c1ccc(CCNC(=O)c2ccc(Cl)cc2[N+](=O)[O-])cc1 | inactive
CC(C)c1ccc(NC(=O)C2CCN(c3nc(-c4ccc(C(C)C)cc4)no3)CC2)cc1 | 13 µM (active)
COCCN1C2=C(COC(C)(C)C2)C(=S)NC1c1ccccc1 (stereo not drawn) | inactive
O=C(c1ccccc1)N1CCN(c2cc(-c3ccccc3)nc3cc(-c4cccc(Cl)c4)nn23)CC1 | 14.6 µM (active)
Cc1cc(C)c2nc(N3CCC(C(=O)NCCN4CCOCC4)CC3)sc2c1 | inactive

Compound | Potency
CCCCCN(C(=O)NC(=O)Nc1cccc(C)c1C)S(C)(=O)=O | inactive
Cc1nnc(SCC(=O)Nc2ccc(S(=O)(=O)Nc3ccc(Cl)nn3)cc2)s1 | inactive
[O-][n+]1c2c(nn1-c1ccc(Cl)c(Cl)c1)-c1nonc1CC2 | inactive
CCN(CC)CCNC(=O)CN1N=C(c2ccc(OC)cc2)CCC1=O | inactive
COC(=O)Cn1cc(C(=O)c2cccs2)c2ccccc21 | inactive
COc1ccc(CNc2nc(-c3ccccc3)nn2C(=O)c2ccccc2OC)cc1 | 18.4 µM (active)
Cc1ccc(-n2cc(CN(C)Cc3nccn3C)c(-c3cccc(C)c3)n2)cc1 | 23.1 µM (active)
COc1ccc(N(CC(=O)NC2CCCC2)C(=O)CS(=O)CC(=O)Nc2ccc3c(c2)OCO3)cc1 (stereo not drawn) | inactive
C#CCOCCOCCOCCNc1nc(N2CCN(C(=O)[C@H](CCCCN)n3cc([C@@H](N)C(C)CC)nn3)CC2)nc(N2CCN(C(=O)[C@H](Cc3ccc(O)cc3)n3cc([C@@H](N)C(C)CC)nn3)CC2)n1 (stereo partly drawn) | inactive
Cc1nn(CC(=O)N/N=C/c2ccc(F)cc2)c(C)c1[N+](=O)[O-] | inactive
CCOC(=O)C1CCC(CN(Cc2ccc(OC)cc2)S(=O)(=O)c2ccc(F)c(C(=O)Nc3cc(C)ccc3C)c2)CC1 (stereo not drawn) | inactive
CCC(c1nnnn1C1CCCC1)N1CCN(C(=O)c2ccco2)CC1 (stereo not drawn) | inactive
CCCCc1nc2ccccc2c(NC(=O)CN2CCN(C)CC2)c1CCC | inactive
CCCOc1ccc(N2CC(C(=O)Nc3ccccn3)CC2=O)cc1 (stereo not drawn) | inactive
O=C(Nc1cc2c3c(c1)CC(=O)N3CCC2)c1ccccc1F | inactive
CSCC[C@H](NC(=O)NC1CCCC1)C(=O)O | inactive
CCOC(=O)c1sc(/N=C/C2=C(O)CC(C)(C)CC2=O)c(C(=O)OCC)c1C | inactive
Cc1nc2cnc(Nc3ccccc3)nc2n(Cc2ccc(F)cc2)c1=O | inactive
COc1ccc2oc(=O)c(C(=O)O)cc2c1 | inactive
CN(Cc1ccccc1)c1ccc(-c2nc(-c3ccccc3)no2)cc1[N+](=O)[O-] | inactive
COc1ccc(-c2cn(-c3ccc(OC)cc3)c(=S)[nH]2)cc1 | 18.4 µM (active)
C=CCn1c(=O)c(C(=O)Nc2ncccc2O)c(O)c2ccccc21 | inactive
CC(=O)N1CCc2c(sc(NC(=O)CCS(=O)(=O)c3ccc(C)cc3)c2C(N)=O)C1 | inactive
OC(CNCc1ccc2c(c1)OCO2)COc1ccccc1 (stereo not drawn) | inactive
COc1ccc2c(c1OC)C(=O)OC2c1c(O)nc(SC)n(-c2ccccc2)c1=O (stereo not drawn) | inactive
